From PubChem BioAssay AID2326 (National Center for Advancing Translational Sciences (NCATS), 2010)
Among all 270,000 compounds or so, about 1,100 (0.41%) were called active. Where a call stands in place of a potency, no number is given. Another 3% or so got no clear call; they are omitted. This is one part of a sample in which actives are shown more often than they occur. Calls come from the whole dose curve.

Test: qHTS Assay for Inhibitors of Influenza NS1 Protein Function; note: actives are rising curves; nearly all actives have a fitted effect of over 50% in size
Conditions: series mostly up to 46.1 µM
Text: NIH Chemical Genomics Center [NCGC]
NIH Molecular Libraries Probe Centers Network [MLPCN]
Assay Submitter (PI): Daniel Engel
Influenza is a world-wide public health problem and emerging forms of the virus have the potential to cause a pandemic of equal or greater magnitude to the outbreaks recorded in 1918, 1957 or 1968. Vaccine development is proceeding and there also exist two classes of anti-influenza compounds. However these therapeutic modalities are neither fully effective nor widely enough available to fulfill global needs. In addition their potential usefulness against newly emergent strains is not known. Efforts are needed to develop novel agents against influenza virus, including broad-spectrum agents. Identification of small molecules that inhibit NS1 function either directly or by interfering with specific cellular pathways may be a key to increasing our defense against the virus.
We have miniaturized and optimized a cell based assay in which NS1 from influenza A is expressed in the budding yeast S. cerevisiae. NS1 is a multi-functional protein that counters the host innate immune response and facilitates viral versus cellular gene expression. Expression of NS1 causes a pronounced slow growth phenotype in yeast due to its intrinsic molecular activities. Small molecules that suppress the slow growth phenotype can be identified by a straightforward growth recovery assay using optical density (OD) as the measurement. The same yeast strain not expressing NS1 was used as positive control in the yeast growth recovery assay.
The yeast S. cerevisiae control and NS1 expressing cells were kindly supplied by laboratory of Dr. Daniel Engel, University of Virginia. Yeast starter cultures were stored in single use aliquots at -80C.
1. Yeast culture medium per liter: 1.2 g Yeast Nitrogen Base (w/out amino acids and Ammonium Sulphate), 5.0g Ammonium Sulphate, 0.77g -URA DO (drop-out) Supplement, adjust pH to 6.0. Adjust to 2% glucose prior to inoculating with yeast.
2. Yeast assay medium: 1.2 g Yeast Nitrogen Base (w/out amino acids and Ammonium Sulphate), 5.0g Ammonium Sulphate, 0.77g -URA DO (drop-out) Supplement, adjust pH to 6.0. Adjust to 2% D-galactose prior to inoculating with yeast.
1. Inoculate 100 mls of yeast culture medium with 1 ml of frozen yeast aliquote. Incubate overnight at 30C, 250RPM.
2. Harvest overnight culture at 4000 RPM and wash pellet with 15 mls H2O 3x.
3. Re-suspend washed pellet in 10 mls of yeast assay medium.
4. Prepare a 1:100 dilution of re-suspended culture in yeast assay medium.
5. Dispense 3.5 ul per well of reagents in step 4 in columns 2-48 in a black clear bottom 1536 well plate.
6. Dispense 3.5 ul per well of yeast assay medium in column 1 only.
7. Transfer 23 nl of compound per well.
8. Dispense 3.5 ul per well of yeast assay medium in columns 1-48.
9. Read plate using Viewlux protocol for optical density 600 (OD600) using excitation filter 600nm.
Potency is the fitted concentration of half-maximal effect.

Row | SMILES | Potency
1 | Cc1ccc(-n2c(SCC(=O)NCCC3=CCCCC3)nc3n[nH]c(C)c3c2=N)cc1Cl | inactive
2 | Cc1cccc(NC(=S)NCCc2ccc(Cl)cc2)c1C | inactive
3 | Cc1ccccc1C(=O)N1CCC(C(=O)Oc2ccc(C#N)cc2)CC1 | inactive
4 | COc1ccc(C(=O)CSc2nnc(-c3ccco3)o2)cc1 | inactive
5 | COc1ccccc1Cn1c(CO)nc2ccccc21 | inactive
6 | Cc1cccc(-n2ncc(Cl)c(Cl)c2=O)c1 | inactive
7 | Cc1nc2c(c(=O)n1Cc1ccco1)c1nc3ccccc3nc1n2Cc1ccccc1 | inactive
8 | Cc1ccc(NC(=S)Nc2ccc(F)cc2)cc1 | inactive
9 | COc1cccc(CN(C)CC(O)COC(c2ccccc2)c2ccccc2C)c1 (stereo not given) | inactive
10 | CCOc1ccc(Nc2nc(Cl)nc(N3CCN(c4ccc(OC)cc4)CC3)n2)cc1 | 10 µM (active)
11 | CCOC(=O)C(Cc1ccc(N)cc1)N1C(=O)c2ccccc2C1=O (stereo not given) | inactive
12 | CCc1ccc(OCC2c3cc(OC)c(OC)cc3CCN2C(C)=O)cc1 (stereo not given) | inactive
13 | COCc1nc2ccccc2n1Cc1ccccc1Br | 2.82 µM (active)
14 | CCCN1CCn2c3c(c4cc(Br)ccc42)CCCC31 (stereo not given) | inactive
15 | O=C(/C=C/c1ccc([N+](=O)[O-])o1)NNC(=O)c1ccc(F)cc1 | inactive
16 | COc1ccc(CNC(=O)CCC(=O)Nc2nnc(C(C)C)s2)cc1 | inactive
17 | COc1ccc(/C=C2\SC(=O)N(CCC(=O)NCCCn3ccnc3)C2=O)cc1 | inactive
18 | N#Cc1c(-c2cccs2)nc(SCC(=O)c2ccc(Br)cc2)[nH]c1=O | 3.16 µM (active)
19 | O=c1c2cc(Br)ccc2nc(-c2cccc(Cl)c2)n1O | inactive
20 | CCN1CCN(c2nc(Nc3cc(OC)ccc3OC)nc(Nc3cc(OC)ccc3OC)n2)CC1 | inactive
21 | O=C(Nc1nnc(C2CC2)s1)c1cc(Cl)sc1Cl | inactive
22 | COc1ccc(C(C(=O)NC2CCCCC2)N(C(=O)Cc2c[nH]c3ccccc23)c2ccccc2)cc1OC (stereo not given) | 11.2 µM (active)
23 | COc1cccc(OCc2cc(C(=O)N3CCN(C(=O)c4ccco4)CC3)no2)c1 | inactive
24 | CCC(=O)Nc1ccc(-c2ccc(N3CCCCC3)nn2)cc1 | inactive
25 | O=[N+]([O-])c1ccc(NC(=S)N2CCN(c3ccccn3)CC2)cc1 | inactive
26 | COC(=O)CN1C(=O)C(C)(C)Oc2ccc(C(=O)Nc3cccc(OC)c3)cc21 | inactive
27 | CCCOC1CCCN(C(=O)c2cc(COc3cncc(Cl)c3)on2)C1 (stereo not given) | inactive

Row | SMILES | Potency
28 | CCCCNC(=O)CCn1nc(-c2ccc(Cl)cc2)ccc1=O | inactive
29 | CCCCNC(=O)CSc1nc2n[nH]c(C)c2c(=N)n1-c1cccc(Cl)c1C | inactive
30 | O=C(Nc1nnc(C2=COCCO2)o1)c1ccc([N+](=O)[O-])s1 | inactive
31 | CN(CCO)c1ccc(/C=N/Nc2nncc3ccccc23)cc1 | inactive
32 | CCc1ccc(S(=O)(=O)N/N=C\c2ccc([N+](=O)[O-])o2)cc1 | inactive
33 | Cn1c(CSCC(=O)Nc2ccccc2)nnc1SCc1ccccc1 | inactive
34 | COCn1c(COc2ccccc2)nc2ccccc21 | inactive
35 | COc1ccc(-c2nc(CS(=O)CC(=O)NCc3ccccn3)c(C)o2)cc1 (stereo not given) | 14.1 µM (active)
36 | Oc1ccccc1-c1cc(-c2ccc(Cl)cc2)n[nH]1 | inactive
37 | Cc1cc2cc(CNC(=O)c3cccs3)ccc2[nH]1 | 7.08 µM (active)
38 | CN(C)c1ccc(/C=C/C(=O)c2ccc(O)cc2)cc1[N+](=O)[O-] | inactive
39 | O=C(NCCCc1ccccc1)C(=O)c1c[nH]c2ccccc12 | inactive
40 | Cc1cc(C(=O)N/N=C/c2ccccc2[N+](=O)[O-])c(C)o1 | inactive
41 | COCCCn1c2nc3ccccc3nc2c2c(=O)n(Cc3ccc(Cl)cc3)c(C)nc21 | inactive
42 | Cc1cccc(Nc2nc(-c3ccccc3)cs2)n1 | inactive
43 | Cc1cccc(-n2c(SCC(=O)Nc3cccc(S(=O)(=O)NC4=NCCCCC4)c3)nc3ccccc3c2=O)c1C | 22.4 µM (active)
44 | C=CCn1c(C23CC4CC(CC(C4)C2)C3)n[nH]c1=S | inactive
45 | CSCc1nnc(NC(=O)c2ccc(S(=O)(=O)N3CCCCC3C)cc2)o1 (stereo not given) | inactive
46 | COc1ccc(Cn2c(=S)[nH]c3cc(C(=O)N4CCCCC4)ccc3c2=O)cc1 | inactive
47 | COc1cnc(-c2ccccn2)nc1Oc1ccc(C(C)(C)C)cc1 | inactive
48 | Cc1cnc(NC(=O)c2ccc(Cl)nc2)s1 | inactive
49 | COc1ccc(CNC(=O)C(c2ccc(O)cc2)N(Cc2ccco2)C(=O)c2snc(C(N)=O)c2N)cc1 (stereo not given) | inactive
50 | CC(=O)Oc1ccc(-c2cccc(C(=O)N3CCCCC3)c2)cc1 | inactive
51 | O=C(CN1C(=O)S/C(=C\c2ccccc2Cl)C1=O)NC1C=CS(=O)(=O)C1 (stereo not given) | inactive
52 | CC(=O)Nc1ccc(S(=O)(=O)Nc2cc(C)cn(Cc3ccc(C)cc3)c2=O)cc1 | inactive
53 | COC(=O)c1c(NC(=O)c2cccs2)sc2c1CCCC2 | 2.24 µM (active)
54 | O=c1[nH]c(N2CCOCC2)nc2ccccc12 | inactive

Row | SMILES | Potency
55 | Cc1ccsc1/C=N/NC(=O)Cc1cc(=O)[nH][nH]1 | inactive
56 | Cc1nc(-c2ccc(Cl)cc2)sc1C(=O)NN | 3.55 µM (active)
57 | O=C(CC(n1cncn1)C(Cl)(Cl)Cl)c1ccc([N+](=O)[O-])cc1 (stereo not given) | inactive
58 | O=C(CSc1nnnn1C1CCCC1)N1CCCCC1 | inactive
59 | COc1ccc(-n2nc(C(=O)NCC(=O)N3CCCCCC3)c3ccccc3c2=O)cc1Cl | inactive
60 | CSc1ccccc1OCc1cc(C(=O)N2C[C@H]3CC[C@H]2C3)no1 | inactive
61 | CC(CN1CCOCC1)OC(=O)c1ccc(C(C)(C)C)cc1 (stereo not given) | inactive
62 | C[C@@]12C(=O)N(c3cccc(Br)c3)C(=O)N1[C@H](c1ccc(Cl)cc1)[C@@H]1C(=O)N(C3CCCCC3)C(=O)[C@@H]12 | inactive
63 | S=C(Nc1cccc(Cl)c1)Nc1ccc2c(c1)OCCO2 | inactive
64 | COc1ccc(-c2nnc(SCC(=O)c3cccs3)o2)c(OC)c1 | inactive
65 | Cc1cc(C)c(SCCc2ccncc2)c(C)c1 | inactive
66 | O=C(Nc1ccc(N2CCN(C(=O)c3ccccc3)CC2)c(Cl)c1)c1cccnc1 | inactive
67 | COc1ccc(NC(=O)CN2CCN(S(=O)(=O)c3ccc(F)cc3)CC2)cc1Cl | inactive
68 | CN1CCN(C(=O)COc2ccc(C(C)(C)C)cc2Br)CC1 | 3.98 µM (active)
69 | O=C(N[C@@H](Cc1ccccc1)C(=O)OCc1ccccc1)c1nc[nH]c1C(=O)N[C@@H](Cc1ccccc1)C(=O)OCc1ccccc1 | inactive
70 | CCCCNC(=O)N(O)C1N(/N=C/c2ccccc2O)C(=S)SC1(C)C (stereo not given) | inactive
71 | O=C(NC(=S)Nc1ccc(Cl)cc1Cl)C1CC1 | inactive
72 | O=C(Nc1ccc(C2CC2(Cl)Cl)cc1)c1cccc([N+](=O)[O-])c1 (stereo not given) | inactive
73 | O=c1[nH]nc(CSCc2ccccc2Cl)[nH]1 | inactive
74 | FC(F)(F)C1CCCN(c2nsc3ccccc23)C1 (stereo not given) | inactive
75 | O=C(CCCN1C(=O)/C(=C/c2cccs2)SC1=S)Nc1ccc(O)cc1 | inactive
76 | Cc1cccc(N=C2NN=C(c3c[nH]c4ccccc34)CS2)c1 | 14.1 µM (active)
77 | COc1ccc(CNC(=O)[C@H](Cc2c[nH]c3ccccc23)NC(C)=O)cc1OC | inactive
78 | O=C(Nc1ncc([N+](=O)[O-])s1)C1COc2ccccc2O1 (stereo not given) | inactive
79 | CCc1cccc(CC)c1NC(=S)NCc1ccc2[nH]c(C)cc2c1 | inactive
80 | C[C@@H](C(=O)Nc1ccc2ccccc2c1)[C@@H]1C[C@@]1(C)[C@@H](NC(=O)c1cccnc1)c1ccccc1 | 12.6 µM (active)
81 | c1ccc(Nc2nc(N3CCOCC3)c3ccccc3n2)cc1 | inactive

Row | SMILES | Potency
82 | Cc1ccccc1C(OCC(O)CN1CCCCC1CCO)c1ccccc1 (stereo not given) | 4.47 µM (active)
83 | O=C(Cc1cc(=O)[nH][nH]1)N/N=C/c1ccccc1[N+](=O)[O-] | 8.91 µM (active)
84 | Cc1ccc(O)c(/C=N/NC(=O)COc2ccc3c(C)cc(=O)oc3c2)c1 | inactive
85 | O=C(CNC(=O)c1ccc(F)cc1)c1ccccc1 | inactive
86 | O=c1c2ccccc2ncn1/N=C/c1ccccc1 | inactive
87 | Cc1ccc(Cn2c(C)nc3c(c2=O)c2nc4ccccc4nc2n3Cc2ccco2)cc1 | 4.47 µM (active)
88 | COc1ccc(-c2nc(CS(=O)CC(=O)NCc3ccccc3)c(C)o2)cc1OC (stereo not given) | inactive
89 | CCc1ccccc1S(=O)(=O)Cc1ccc(C(=O)NCCc2ccccc2)o1 | inactive
90 | COc1ccc(S(=O)(=O)Nc2c(C)n(C)n(-c3ccccc3)c2=O)cc1 | 3.98 µM (active)
91 | Cc1cccc(N2C(=O)N3[C@H](c4ccc(F)cc4)[C@@H]4C(=O)N(C5CCCCC5)C(=O)[C@@H]4[C@]3(Cc3ccccc3)C2=O)c1 | inactive
92 | O=C(/C=C/c1ccc(Cl)c([N+](=O)[O-])c1)c1ccc(O)cc1 | inactive
93 | COc1ccc(Nc2nc(Cl)nc(NCc3ccco3)n2)cc1 | inactive
94 | CN(Cc1cnccn1)C(=O)c1cc(COc2cccc(C(F)(F)F)c2)on1 | inactive
95 | CC1(C(=O)NNC(=S)NCC2CCCO2)CC1(Cl)Cl (stereo not given) | inactive
96 | CCC1CCCCN1CCCNC(=O)Cn1nc(-c2ccccc2)ccc1=O (stereo not given) | inactive
97 | COc1ccc(CN(C)C(=O)Cc2c[nH]c3ccccc23)c(OC)c1OC | inactive
98 | O=C(Nc1ccc(S(=O)(=O)N2CCCCCC2)cc1)c1c(F)cccc1F | inactive
99 | COc1ccc(Oc2cn[nH]c2-c2ccc(OC)cc2O)cc1 | inactive
100 | COc1ccc(C2CC(c3cccs3)=NN2C(=O)COC(=O)c2cc3ccccc3cc2O)cc1OC (stereo not given) | inactive
101 | COc1ccc(C2CC(c3cccs3)=NN2C(=O)CCC(=O)O)cc1OC (stereo not given) | inactive
102 | Cc1ccc(O)c(CNc2nc3ccccc3[nH]2)c1 | inactive
103 | Cc1cc(=O)[nH]c(SCc2cc(Cl)ccc2OC(F)F)n1 | 3.16 µM (active)
104 | O=C(/C=C/c1ccco1)NC(=S)N1CCCCC1 | inactive
105 | CC(C)(C)c1ccc(CN2C(=O)c3ccccc3S2(=O)=O)cc1 | inactive
